The campaign covered roughly 350,000 compounds. About 2,700 (0.77%) were called active.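 How the source made its calls: active means inhibition reaching at least a set limit at 20 µM in the primary screen (cut at about 59% in these data); inactive means the rest.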 Many of the other results were omitted from the sample, so actives are more common in it than they were.
These compounds were tested on glucose-6-phosphate dehydrogenase-6-phosphogluconolactonase (Plasmodium falciparum 3D7) (assay: PfG6PD enzyme inhibitors, primary screen, biochemical, fluorescence intensity, uHTS (AID 504690;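 further: 0% = DMSO wells with substrate and 100% = DMSO wells lacking glucose-6-phosphate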)). Conditions: PfGluPho enzyme, NADPH resazurin-diaphorase fluorescence; at 20 µM; active compounds read high.

SMILES | inhibition
COCC(=O)N(C)C[C@H]1Oc2cc(Br)ccc2S(=O)(=O)N([C@H](C)CO)C[C@H]1C | -15.7% (inactive)
Cc1ccc(Cc2c(-c3ccccc3)nc3ccc(Cl)cn23)cc1 | 37.4% (inactive)
Cc1csc2ncc(C(=O)N(Cc3ccccc3)c3ccccn3)c(=O)n12 | -14.5% (inactive)
O=C(Cc1ccccc1)N/N=C/c1ccc(Cl)cc1Cl | 8.79% (inactive)
CCN1CCCC1CNC(=O)c1ccc2c(c1)NC(=O)/C(=C\c1ccccc1F)S2 (stereo unspecified) | 127% (active)
CC(C)(C)c1ccc(C(=O)N2CCN(CCNC(=O)C(=O)Nc3ccc(F)cc3)CC2)cc1 | 0.45% (inactive)
CC(=O)N(C)c1ccc(NC(=O)Nc2cccc3ccccc23)cc1 | -6.82% (inactive)
Cn1c(CCC(=O)OCC(=O)NCc2ccccc2Cl)nc(=O)c2ccccc21 | 60.9% (active)
O=c1[nH]nc(Cc2ccccn2)c2ccccc12 | 1.12% (inactive)
C=C(C)C(=O)Nc1cccc(C2=NOC3(C2)C[C@H](C(N)=O)N(C(=O)C(c2ccccc2)c2ccccc2)C3)c1 (stereo partly specified) | -3.38% (inactive)
COc1ccc2[nH]c(=O)c(CNc3ccc(C)c(C)c3)cc2c1 | 41% (inactive)
CC(C)c1cc(C(N)=O)c(NC(=O)c2cccc(COc3ccc(Br)cc3)c2)s1 | 17.7% (inactive)
CCCCNS(=O)(=O)c1ccc(S(=O)(=O)n2cnc3ccccc32)cc1 | -0.9% (inactive)
CC(C)(C)NC(=O)COc1ccc(CNc2ccc3[nH]c(=O)[nH]c3c2)cc1 | 94.7% (active)
COc1cc(C(=O)NCc2ccncc2)cc(Br)c1OCc1ccccc1 | 10.8% (inactive)
O=C(COc1ccccc1)Nc1ccc(C(=O)N2CCCC2)cc1 | -12.5% (inactive)
Nc1ccc2nc3c(=O)[nH]c(=S)[nH]c3nc2c1 | 83.3% (active)
CC(C)Oc1ccc(C(=O)NC(C)(C)CO)cc1 | -5.29% (inactive)
CCCCOP(=O)(c1ccc(N(C)C)cc1)C(O)c1cc(OC)ccc1OC (stereo unspecified) | 10.8% (inactive)
O=C(COC(=O)Cn1cnc2ccccc2c1=O)NCc1ccccc1Cl | 11% (inactive)
CC(=O)Nc1sc2c(c1C(c1cccc(F)c1)N1CCN(CCO)CC1)CCCC2 (stereo unspecified) | 7.18% (inactive)
Cc1cc(C(F)(F)F)nc(SCC(=O)Nc2nccs2)n1 | 14.7% (inactive)
CCOC(=O)Cn1nnnc1C | -8.58% (inactive)

SMILES | inhibition
Cc1c(NC(=O)CSc2cccc3cccnc23)c(=O)n(-c2ccccc2)n1C | 6.71% (inactive)
COc1cc(C(F)(F)F)c(C(=O)N(C)c2ccc(Cl)cc2)cn1 | 5.85% (inactive)
CCN(CC)c1ccc(C(=O)c2cnc(/N=C/N(C)C)s2)cc1 | 11.6% (inactive)
Cc1nc([N+](=O)[O-])nn1C12CC3CC(CC(Br)(C3)C1)C2 | 71% (active)
Cc1cccn2c(CN(C)C3CCCc4ccccc43)c(C(=O)N3CCOCC3)nc12 (stereo unspecified) | 62.9% (active)
CN1CCN(CCCCOc2ccccc2-c2ccccc2)CC1 | 5.8% (inactive)
Cc1ccc(N(C(=O)CC2NC(=O)NC2=O)C2(C(=O)NC3CCCC3)CCCCC2)cc1 (stereo unspecified) | 2.93% (inactive)
N#Cc1c(N)sc2c1CCN(C(=O)OCc1ccccc1)C2 | 42.3% (inactive)
O=C(CSc1nnc(CN2CCCC2)n1-c1ccc(F)cc1)c1ccc2c(c1)OCO2 | 8.99% (inactive)
COc1cc(OC)c(C(=O)Nc2ccc(N(C)C)cc2)cc1OC | 70.5% (active)
CC(C)C(c1nnnn1C1CCCC1)N1CCN(c2ccccc2F)CC1 (stereo unspecified) | 1.8% (inactive)
O=c1c2c(nc3nc[nH]n13)CCC2 | 16.4% (inactive)
Cc1ccc2nnn(Cc3cccc(C(C)(C)C)c3O)c2c1 | 4.75% (inactive)
CCOc1ccc(-n2c(N)c(C(=O)NCC3CCCO3)sc2=S)cc1 (stereo unspecified) | 67.6% (active)
COc1ccccc1C(=O)N1CCNC(=O)C1CC(=O)Nc1ccc(Cl)cc1 (stereo unspecified) | -0.83% (inactive)
O=C(Nc1nnc(-c2ccccc2)o1)c1cccc(S(=O)(=O)N2CCOCC2)c1 | 0.98% (inactive)
Cc1ccc(Cc2c(-c3ccc(C)cc3)nc3c4ccccc4ccn23)cc1 | 31.4% (inactive)
COCCNC(=O)NC(=O)COC(=O)C1(c2ccc(Cl)cc2)CC1 | 8.76% (inactive)
O=C(COC(=O)Cc1ccc(F)cc1)Nc1cc(S(=O)(=O)N2CCOCC2)ccc1N1CCCC1 | -0.28% (inactive)
CCn1nc(C(=O)NNS(=O)(=O)c2cc(/C=C/C(=O)O)cc(OC)c2OC)c2ccccc2c1=O | 11.8% (inactive)
CC(=O)N1CC[n+]2c(-c3ccc([N+](=O)[O-])cc3)csc21 | 60.6% (active)
CCCCn1nc(C(=O)Nc2ccc(S(=O)(=O)Nc3ncccn3)cc2)c2ccccc2c1=O | -8.76% (inactive)
CCCCSc1nc2c(c(=O)n1CC)SC(C)C2 (stereo unspecified) | -22.8% (inactive)

SMILES | inhibition
O=C1/C(=C\Nc2ccccc2)CCN1c1ncccn1 | 10.9% (inactive)
S=C(NN=Cc1ccccn1)Nc1ccccn1 | 64% (active)
CCn1nnc2cc(C(=O)Nc3ccc(C(=O)OC(C)C)cc3)ccc21 | 22.8% (inactive)
O=[N+]([O-])c1ccc(N2CCN(c3ccc(O)cc3)CC2)c(Cl)c1 | 61.5% (active)
Cc1ccc(-c2cc(N)on2)cc1 | 8.69% (inactive)
Cc1cc(-c2n[nH]c(=S)n2/N=C/C(Br)=C/c2ccccc2)n[nH]1 | 23.4% (inactive)
COc1ccccc1-n1c(=S)[nH]c2c(sc(=S)n2-c2ccc(C)cc2C)c1=O | 78.9% (active)
CCC[C@H]1CCCC/C=C\CCCC(=O)OCCN1C(=O)OC(C)(C)C | -3.27% (inactive)
Cn1c(SCC(=O)Nc2ccc(Br)cc2F)nnc1-c1ccco1 | -4.98% (inactive)
O=C(Nc1cccc(Cl)c1)Nc1ccccc1NS(=O)(=O)c1cccs1 | -1.49% (inactive)
Cc1ccnc(SC2CC(=O)N(c3ccccc3)C2=O)n1 (stereo unspecified) | -11.7% (inactive)
O=C(CNC(=O)c1cccs1)N/N=C/c1cccc(Br)c1 | -3.31% (inactive)
COC(=O)CSc1nc2c(c(C3CC=CCC3)c1C#N)CCC2 (stereo unspecified) | -38.4% (inactive)
COc1ccc(S(=O)(=O)N2CCOCC2)cc1NC(=O)Cc1coc2cc(C)ccc12 | -4.24% (inactive)
CCc1cccc2c3c([nH]c12)C(CC)(CC(=O)O)OCC3 (stereo unspecified) | -16.9% (inactive)
COc1ccc(OC)c(/C=C/C(=O)c2ccc3c(c2)OCO3)c1 | 2.18% (inactive)
Cc1ccc2nc(-c3cccc(Br)c3)cc(C(=O)Nn3cnnc3)c2c1 | 59.4% (active)
Nc1ccc(-c2nnc(-c3ccc(-c4ccccc4)cc3)o2)cc1 | 64% (active)
Cc1nn(-c2ccccc2)c(Cl)c1/C=C/C(=O)c1ccc(O)cc1 | -22.8% (inactive)
Cc1ccc(OCCNC(=O)CNC(=O)c2ccc(C)c(C)c2)cc1 | -19.6% (inactive)
COC(=O)CCc1sc(Nc2ccc(Br)cc2)nc1-c1ccc(OC)cc1 | 64.3% (active)
CC1CCC(CN2CCN=C2N(C)C)CC1 (stereo unspecified) | -9.19% (inactive)
CC1(C)C=C2[C@H]3CC[C@@H]4[C@@]5(C)CCC(=O)C(C)(C)[C@@H]5CC[C@@]4(C)[C@]3(C)CC[C@@]2(C(=O)O)CC1 | -28.4% (inactive)

SMILES | inhibition
COC(=O)c1c(C)[nH]c(C)c1-c1ccc([N+](=O)[O-])cc1 | -17.8% (inactive)
COc1ccc(C(=O)N2CCN(c3ncccn3)CC2)cc1S(=O)(=O)N1CCOCC1 | 4.39% (inactive)
O=C(NC1CCc2ccccc21)C12CN(Cc3ccccc3)CC1C(c1cccc([N+](=O)[O-])c1)=NO2 (stereo unspecified) | 3.16% (inactive)
O=C(NCCN=C1NS(=O)(=O)c2ccccc21)c1ccc(S(=O)(=O)N2CCOCC2)cc1 | 4.66% (inactive)
CCOC(=O)Cc1ncccc1C(=O)Nc1ccc(OC(F)(F)F)cc1 | -20.5% (inactive)
COc1cccc(C(=O)Nc2ccc3nc4n(c(=O)c3c2)CCCCC4)c1 | 20% (inactive)
CC[C@@H](C)[C@@H]1CN([C@@H](C)CN2CCC[C@H]2CN2C(N)=NC[C@H]2C(C)C)C(=N)N1CCc1ccc(Cl)c(Cl)c1 | -10.9% (inactive)
CC(C)(C)NS(=O)(=O)CC12CCC(CC1=O)C2(C)C (stereo unspecified) | -13.3% (inactive)
COCC(=O)Nc1c(I)c(C(=O)NCC(O)CO)c(I)c(C(=O)N(C)CC(O)CO)c1I (stereo unspecified) | -11% (inactive)
N#Cc1ccccc1-n1c(N)c(C(=O)N2CCCC2)sc1=S | 60% (active)
O=C(NCc1cccc(CNC(=O)Nc2cccc(O)c2)c1)Nc1cccc(O)c1 | 11% (inactive)
O=C(CSc1nnc(SCc2ccc(Cl)cc2)s1)N/N=C/c1ccccc1Cl | 75.1% (active)
O=C1NC(=Nc2ccc(Cl)cc2)SC1Cc1cccc(Cl)c1Cl (stereo unspecified) | -30.1% (inactive)
Cc1noc(C)c1CSc1nc2cc(S(=O)(=O)N3CCOCC3)ccc2o1 | 46.6% (inactive)
CN(Cc1nc(-c2cnccn2)no1)Cc1n[nH]c2c1CCCCC2 | -10.5% (inactive)
CCOc1c2ccc(C(=O)NC3CCCc4ccccc43)cc2nn1CC (stereo unspecified) | 0.09% (inactive)
Cc1ccc(C2CC(c3cccc(Br)c3)n3nc(N)nc3N2)cc1 (stereo unspecified) | 18% (inactive)
O=C(Nc1nnc(S(=O)(=O)N2CCCCCC2)s1)c1cccc(Br)c1 | 88.1% (active)
Nc1cccc2c1C(=O)N(Cc1nnc(-c3ccccc3Br)o1)C2=O | -11.2% (inactive)
O=C(CN1CCN(c2cccc(Cl)c2)CC1)Nc1ccc(S(=O)(=O)N2CCOCC2)cc1 | 7.9% (inactive)
NS(=O)(=O)c1ccc(CNC(=O)c2cc(S(=O)(=O)N3CCOCC3)ccc2N2CCCC2)cc1 | 2.61% (inactive)
Cc1ccc(S(=O)(=O)c2cc3c(=O)n4cccc(C)c4nc3n(CCc3ccccc3)c2=N)cc1C | -4.62% (inactive)

Reference: PubChem BioAssay AID504690 (Sanford-Burnham Center for Chemical Genomics, 2011)
